Experiment [1] addresses Sphingosine kinase 1 (Homo sapiens) (UniProt Q9NYA1). The conditions noted are these: at 1 µM.
Experiment [2] concerns the target T1, Sphingosine kinase 2 (Homo sapiens) (UniProt Q9NRA0).
T1 sequence (whole entry): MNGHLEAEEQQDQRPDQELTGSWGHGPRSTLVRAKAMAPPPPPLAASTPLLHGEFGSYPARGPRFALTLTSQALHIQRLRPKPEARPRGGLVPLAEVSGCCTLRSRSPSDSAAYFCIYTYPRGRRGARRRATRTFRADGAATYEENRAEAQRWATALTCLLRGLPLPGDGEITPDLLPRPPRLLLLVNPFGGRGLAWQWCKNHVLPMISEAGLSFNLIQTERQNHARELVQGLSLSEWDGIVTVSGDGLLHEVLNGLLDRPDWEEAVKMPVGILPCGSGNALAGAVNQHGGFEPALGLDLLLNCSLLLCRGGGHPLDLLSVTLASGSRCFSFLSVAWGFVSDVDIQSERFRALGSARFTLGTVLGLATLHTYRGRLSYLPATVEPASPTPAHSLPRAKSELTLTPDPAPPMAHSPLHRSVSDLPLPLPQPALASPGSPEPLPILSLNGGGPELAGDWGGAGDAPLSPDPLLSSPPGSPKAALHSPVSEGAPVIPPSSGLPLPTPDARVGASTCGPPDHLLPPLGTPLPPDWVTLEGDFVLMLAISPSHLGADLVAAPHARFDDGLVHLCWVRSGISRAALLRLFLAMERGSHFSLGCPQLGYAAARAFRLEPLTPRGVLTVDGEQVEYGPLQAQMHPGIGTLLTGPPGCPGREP
To be noted: at 0.1 µM.

The target in experiment [3] is T1, Sphingosine kinase 2 (Homo sapiens). The conditions noted are these: at 1 µM.
Experiment [4] addresses Casein kinase II subunit alpha (Homo sapiens) (UniProt P68400). To be noted: at 0.1 µM.
For experiment [5] the target is unchanged. The conditions noted are these: at 1 µM.
The target of experiment [6] is T2, Inhibitor of nuclear factor kappa-B kinase subunit alpha (Homo sapiens) (UniProt O15111).
T2 sequence (whole entry): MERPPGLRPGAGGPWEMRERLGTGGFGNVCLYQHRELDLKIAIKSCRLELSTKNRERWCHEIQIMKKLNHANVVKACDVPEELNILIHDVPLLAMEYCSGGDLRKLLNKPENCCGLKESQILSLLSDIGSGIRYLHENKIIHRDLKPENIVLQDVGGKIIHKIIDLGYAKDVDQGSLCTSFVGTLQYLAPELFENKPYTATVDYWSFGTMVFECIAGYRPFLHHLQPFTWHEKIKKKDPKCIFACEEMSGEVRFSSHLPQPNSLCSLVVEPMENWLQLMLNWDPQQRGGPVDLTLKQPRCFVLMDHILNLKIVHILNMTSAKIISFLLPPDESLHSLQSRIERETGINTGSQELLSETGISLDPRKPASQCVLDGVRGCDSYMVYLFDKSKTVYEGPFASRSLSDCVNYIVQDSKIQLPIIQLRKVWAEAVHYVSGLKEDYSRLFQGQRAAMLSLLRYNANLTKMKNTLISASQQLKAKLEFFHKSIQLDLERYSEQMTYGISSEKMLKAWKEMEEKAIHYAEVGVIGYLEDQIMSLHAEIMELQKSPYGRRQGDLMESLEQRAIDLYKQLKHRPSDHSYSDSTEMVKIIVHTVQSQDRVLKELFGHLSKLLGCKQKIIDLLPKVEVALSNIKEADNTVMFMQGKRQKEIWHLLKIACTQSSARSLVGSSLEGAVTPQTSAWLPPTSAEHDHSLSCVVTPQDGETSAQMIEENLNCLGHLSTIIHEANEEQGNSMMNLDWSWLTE
To be noted: at 0.1 µM.

Experiment [7] addresses T2, Inhibitor of nuclear factor kappa-B kinase subunit alpha (Homo sapiens). The conditions noted are these: at 1 µM.
Experiment [8] concerns the target T3, Inhibitor of nuclear factor kappa-B kinase subunit beta (Homo sapiens) (UniProt O14920).
T3 sequence (whole entry): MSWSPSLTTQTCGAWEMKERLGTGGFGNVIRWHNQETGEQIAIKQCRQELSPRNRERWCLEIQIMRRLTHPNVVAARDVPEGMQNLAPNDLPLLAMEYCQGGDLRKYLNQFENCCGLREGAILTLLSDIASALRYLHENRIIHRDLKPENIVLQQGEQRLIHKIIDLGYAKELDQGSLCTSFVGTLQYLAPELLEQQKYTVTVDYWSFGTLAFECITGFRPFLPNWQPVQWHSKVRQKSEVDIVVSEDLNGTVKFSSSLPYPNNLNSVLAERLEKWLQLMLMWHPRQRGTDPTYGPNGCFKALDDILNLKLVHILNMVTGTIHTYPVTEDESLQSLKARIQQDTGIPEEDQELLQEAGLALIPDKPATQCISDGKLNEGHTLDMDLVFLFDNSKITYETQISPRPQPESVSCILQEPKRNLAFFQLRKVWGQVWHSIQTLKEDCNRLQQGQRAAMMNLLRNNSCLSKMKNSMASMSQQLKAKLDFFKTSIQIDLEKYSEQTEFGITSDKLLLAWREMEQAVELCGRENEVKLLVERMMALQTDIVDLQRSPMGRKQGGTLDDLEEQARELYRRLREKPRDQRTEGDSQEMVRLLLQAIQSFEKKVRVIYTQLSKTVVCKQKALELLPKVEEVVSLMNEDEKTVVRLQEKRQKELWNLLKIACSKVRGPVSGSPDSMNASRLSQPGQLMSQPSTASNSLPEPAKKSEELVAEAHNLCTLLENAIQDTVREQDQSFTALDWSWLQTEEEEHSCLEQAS
To be noted: at 0.1 µM.

Experiment [9] has as its target T3, Inhibitor of nuclear factor kappa-B kinase subunit beta (Homo sapiens). The conditions noted are these: at 1 µM.
The target in experiment [10] is T4, Inhibitor of nuclear factor kappa-B kinase subunit epsilon (Homo sapiens) (UniProt Q14164).
T4 sequence (whole entry): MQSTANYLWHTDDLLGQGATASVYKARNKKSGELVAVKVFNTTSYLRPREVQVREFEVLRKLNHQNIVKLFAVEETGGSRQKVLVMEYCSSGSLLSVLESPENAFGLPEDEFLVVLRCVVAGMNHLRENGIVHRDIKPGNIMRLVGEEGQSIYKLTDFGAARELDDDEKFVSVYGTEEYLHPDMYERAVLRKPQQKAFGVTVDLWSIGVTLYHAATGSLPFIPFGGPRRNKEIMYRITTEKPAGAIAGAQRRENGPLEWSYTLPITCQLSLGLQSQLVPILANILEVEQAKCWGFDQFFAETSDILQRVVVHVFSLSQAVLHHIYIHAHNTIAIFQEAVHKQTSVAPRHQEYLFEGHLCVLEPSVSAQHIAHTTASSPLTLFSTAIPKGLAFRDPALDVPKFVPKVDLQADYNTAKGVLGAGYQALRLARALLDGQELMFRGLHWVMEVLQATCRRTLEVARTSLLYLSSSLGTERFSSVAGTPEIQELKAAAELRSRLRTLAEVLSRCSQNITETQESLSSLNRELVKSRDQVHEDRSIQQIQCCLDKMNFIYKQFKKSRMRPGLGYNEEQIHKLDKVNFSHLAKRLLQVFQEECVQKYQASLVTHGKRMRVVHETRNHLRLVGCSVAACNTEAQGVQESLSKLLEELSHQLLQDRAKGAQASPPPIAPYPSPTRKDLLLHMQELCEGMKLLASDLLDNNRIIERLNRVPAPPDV
The conditions noted are these: at 0.1 µM.

For experiment [11], the target named is T4, Inhibitor of nuclear factor kappa-B kinase subunit epsilon (Homo sapiens). The conditions noted are these: at 1 µM.
Experiment [12] has as its target T5, Serine/threonine-protein kinase Nek1 (Homo sapiens) (UniProt Q96PY6).
T5 sequence (whole entry): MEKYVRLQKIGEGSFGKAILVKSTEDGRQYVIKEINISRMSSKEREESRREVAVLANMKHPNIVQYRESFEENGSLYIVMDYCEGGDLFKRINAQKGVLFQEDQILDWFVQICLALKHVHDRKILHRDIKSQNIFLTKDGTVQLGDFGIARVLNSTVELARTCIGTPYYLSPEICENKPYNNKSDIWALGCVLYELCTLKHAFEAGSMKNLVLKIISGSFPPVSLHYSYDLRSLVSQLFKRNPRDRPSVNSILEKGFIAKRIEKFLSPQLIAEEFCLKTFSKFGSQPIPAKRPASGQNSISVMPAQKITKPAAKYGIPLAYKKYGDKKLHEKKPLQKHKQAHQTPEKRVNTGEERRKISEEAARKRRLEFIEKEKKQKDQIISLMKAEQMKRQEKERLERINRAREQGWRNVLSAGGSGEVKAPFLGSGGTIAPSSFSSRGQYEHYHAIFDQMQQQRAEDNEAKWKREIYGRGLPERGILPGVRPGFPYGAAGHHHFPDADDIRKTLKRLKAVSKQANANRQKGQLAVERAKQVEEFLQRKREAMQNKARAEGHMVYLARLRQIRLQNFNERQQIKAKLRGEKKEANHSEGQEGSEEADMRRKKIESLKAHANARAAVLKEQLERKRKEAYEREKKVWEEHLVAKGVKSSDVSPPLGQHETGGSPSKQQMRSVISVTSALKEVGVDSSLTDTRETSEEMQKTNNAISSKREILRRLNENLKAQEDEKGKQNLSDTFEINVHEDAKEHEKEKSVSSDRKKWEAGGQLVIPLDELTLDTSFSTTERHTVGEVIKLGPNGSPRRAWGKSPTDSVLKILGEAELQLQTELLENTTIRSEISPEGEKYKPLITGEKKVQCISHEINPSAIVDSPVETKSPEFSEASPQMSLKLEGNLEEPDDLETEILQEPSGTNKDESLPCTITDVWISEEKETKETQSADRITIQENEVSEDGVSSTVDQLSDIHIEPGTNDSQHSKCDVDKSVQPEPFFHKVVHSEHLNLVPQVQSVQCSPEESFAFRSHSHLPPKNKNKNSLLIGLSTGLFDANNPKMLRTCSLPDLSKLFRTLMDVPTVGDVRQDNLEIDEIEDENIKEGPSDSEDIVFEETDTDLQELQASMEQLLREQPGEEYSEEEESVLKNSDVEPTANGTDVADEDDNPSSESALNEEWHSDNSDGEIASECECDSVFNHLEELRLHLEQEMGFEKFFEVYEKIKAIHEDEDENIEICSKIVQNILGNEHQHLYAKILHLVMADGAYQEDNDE
The conditions noted are these: at 0.1 µM.

Experiment [13] deals with T5, Serine/threonine-protein kinase Nek1 (Homo sapiens). The conditions noted are these: at 1 µM.
The target of experiment [14] is T6, Serine/threonine-protein kinase Nek2 (Homo sapiens) (UniProt P51955).
T6 sequence (whole entry): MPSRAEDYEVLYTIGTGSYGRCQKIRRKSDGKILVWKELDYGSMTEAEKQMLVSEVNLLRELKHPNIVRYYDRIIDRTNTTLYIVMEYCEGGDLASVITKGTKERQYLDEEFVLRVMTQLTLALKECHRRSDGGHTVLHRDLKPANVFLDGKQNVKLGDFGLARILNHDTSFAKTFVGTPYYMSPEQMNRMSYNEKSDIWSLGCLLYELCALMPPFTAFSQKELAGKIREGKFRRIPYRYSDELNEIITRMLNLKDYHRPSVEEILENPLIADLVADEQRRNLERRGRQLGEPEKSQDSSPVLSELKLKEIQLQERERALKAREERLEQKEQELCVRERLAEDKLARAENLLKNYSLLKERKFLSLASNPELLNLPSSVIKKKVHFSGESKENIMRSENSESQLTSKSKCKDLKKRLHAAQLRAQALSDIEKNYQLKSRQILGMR
The conditions noted are these: at 0.1 µM.

Experiment [15] deals with T6, Serine/threonine-protein kinase Nek2 (Homo sapiens). To be noted: at 1 µM.
Experiment [16] deals with Serine/threonine-protein kinase Nek6 (Homo sapiens) (UniProt Q9HC98). To be noted: at 0.1 µM.
Chain of Serine/threonine-protein kinase Nek6 (Homo sapiens) (Q9HC98 whole entry): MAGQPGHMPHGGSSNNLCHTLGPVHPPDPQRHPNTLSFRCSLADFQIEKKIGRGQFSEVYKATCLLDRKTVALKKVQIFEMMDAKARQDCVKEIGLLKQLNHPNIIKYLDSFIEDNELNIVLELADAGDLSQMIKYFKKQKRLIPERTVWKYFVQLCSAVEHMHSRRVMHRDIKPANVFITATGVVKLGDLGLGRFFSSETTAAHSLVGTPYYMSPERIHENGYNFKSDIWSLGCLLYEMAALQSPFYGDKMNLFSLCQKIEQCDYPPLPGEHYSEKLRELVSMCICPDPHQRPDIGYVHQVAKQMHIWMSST
Experiment [17] has the same target. The conditions noted are these: at 1 µM.
In experiment [18] the target is Serine/threonine-protein kinase Nek7 (Homo sapiens) (UniProt Q8TDX7). To be noted: at 0.1 µM.
Chain of Serine/threonine-protein kinase Nek7 (Homo sapiens) (Q8TDX7 whole entry, looked up): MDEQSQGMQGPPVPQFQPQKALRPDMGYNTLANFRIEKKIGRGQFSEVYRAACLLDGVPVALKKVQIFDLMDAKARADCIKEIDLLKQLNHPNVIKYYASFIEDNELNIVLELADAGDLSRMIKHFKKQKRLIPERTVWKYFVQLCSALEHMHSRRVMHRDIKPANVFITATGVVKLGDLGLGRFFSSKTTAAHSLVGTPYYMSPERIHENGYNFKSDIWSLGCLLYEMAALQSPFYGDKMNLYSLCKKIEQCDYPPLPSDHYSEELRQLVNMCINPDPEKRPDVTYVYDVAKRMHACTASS
The target is the same in experiment [19]. The conditions noted are these: at 1 µM.
For experiment [20], the target named is T7, Serine/threonine-protein kinase Nek9 (Homo sapiens) (UniProt Q8TD19).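 Also: reported value is the mean percent inhibition of NEK9.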
T7 sequence (whole entry): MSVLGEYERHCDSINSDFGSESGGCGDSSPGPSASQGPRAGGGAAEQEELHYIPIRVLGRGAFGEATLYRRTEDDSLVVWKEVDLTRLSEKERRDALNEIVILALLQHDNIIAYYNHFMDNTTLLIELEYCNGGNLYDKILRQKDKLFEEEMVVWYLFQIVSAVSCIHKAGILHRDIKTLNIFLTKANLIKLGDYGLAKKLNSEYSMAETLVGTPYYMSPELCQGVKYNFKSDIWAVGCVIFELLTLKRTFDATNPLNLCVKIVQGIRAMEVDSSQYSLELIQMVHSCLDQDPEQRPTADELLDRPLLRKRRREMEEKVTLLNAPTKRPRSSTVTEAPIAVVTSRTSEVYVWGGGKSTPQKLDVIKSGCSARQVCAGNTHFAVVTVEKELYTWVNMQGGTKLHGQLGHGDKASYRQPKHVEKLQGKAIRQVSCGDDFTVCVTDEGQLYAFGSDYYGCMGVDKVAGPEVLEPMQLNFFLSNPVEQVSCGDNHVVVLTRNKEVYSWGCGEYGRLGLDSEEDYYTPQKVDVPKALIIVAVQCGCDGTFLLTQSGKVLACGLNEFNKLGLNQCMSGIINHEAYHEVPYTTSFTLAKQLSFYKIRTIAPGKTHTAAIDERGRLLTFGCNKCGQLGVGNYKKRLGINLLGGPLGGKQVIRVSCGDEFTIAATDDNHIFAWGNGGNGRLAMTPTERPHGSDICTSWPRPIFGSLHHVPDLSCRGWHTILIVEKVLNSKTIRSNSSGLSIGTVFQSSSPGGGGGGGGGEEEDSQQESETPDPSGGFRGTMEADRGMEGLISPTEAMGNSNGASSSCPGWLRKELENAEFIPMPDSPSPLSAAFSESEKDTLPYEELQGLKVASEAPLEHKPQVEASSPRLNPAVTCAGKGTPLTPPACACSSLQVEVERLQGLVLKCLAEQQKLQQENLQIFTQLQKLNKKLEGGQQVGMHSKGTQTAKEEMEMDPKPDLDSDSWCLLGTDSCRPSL
The conditions noted are these: at 0.1 µM.

The record followed here is ChEMBL document CHEMBL1961873, “Compounds: GSK PKIS; Assays: Nanosyn kinase panel” (2012).

As a reminder, the inhibition is the relative decrease from the control value, in per cent.

The structures appear in SMILES notation.

Chain of Casein kinase II subunit alpha (Homo sapiens) (P68400 whole entry, looked up): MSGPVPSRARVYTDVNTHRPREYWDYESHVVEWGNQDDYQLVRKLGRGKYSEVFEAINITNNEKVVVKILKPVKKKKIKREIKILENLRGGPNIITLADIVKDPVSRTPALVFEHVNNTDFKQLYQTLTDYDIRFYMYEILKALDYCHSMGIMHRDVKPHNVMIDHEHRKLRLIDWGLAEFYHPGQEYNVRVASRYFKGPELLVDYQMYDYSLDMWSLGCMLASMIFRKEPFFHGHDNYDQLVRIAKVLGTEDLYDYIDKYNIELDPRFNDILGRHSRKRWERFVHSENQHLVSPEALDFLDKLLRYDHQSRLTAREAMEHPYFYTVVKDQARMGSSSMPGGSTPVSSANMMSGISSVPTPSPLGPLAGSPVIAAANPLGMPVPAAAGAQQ
Chain of Sphingosine kinase 1 (Homo sapiens) (Q9NYA1 whole entry): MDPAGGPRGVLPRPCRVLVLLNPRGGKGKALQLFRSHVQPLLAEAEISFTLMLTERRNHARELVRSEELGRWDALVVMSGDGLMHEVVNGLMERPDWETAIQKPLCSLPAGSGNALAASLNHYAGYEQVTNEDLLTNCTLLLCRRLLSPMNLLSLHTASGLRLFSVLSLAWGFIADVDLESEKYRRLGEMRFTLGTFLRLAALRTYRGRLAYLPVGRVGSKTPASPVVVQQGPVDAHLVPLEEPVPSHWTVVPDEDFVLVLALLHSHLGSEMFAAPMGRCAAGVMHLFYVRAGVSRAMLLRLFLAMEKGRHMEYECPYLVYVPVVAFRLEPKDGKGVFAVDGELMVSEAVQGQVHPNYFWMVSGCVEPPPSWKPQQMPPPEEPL

For `O=C1Nc2ccc(I)cc2C1=Cc1cc(Br)c(O)c(Br)c1`, the inhibition is 0.73% in [1]; -0.66% in experiment [2]; 3.26% in [3]; 4.28% in [4]; 17.9% in experiment [5]; 1.76% in experiment [6]. Further, the inhibition stood at 3.02% in experiment [7]; 1.64% in experiment [8]; 3.61% in [9]; 10.2% in [10]; 3.78% in [11]; 2.45% in experiment [12]. For the same molecule, the inhibition in experiment [13] came to 3.61%; in experiment [14], 4.91%; in experiment [15], 3.15%; in experiment [16], 1.35%; in experiment [17], 3.89%; in experiment [18], 4.66%. The results for the inhibition in experiment [19] and in experiment [20] were 10.6% and 9.81%, respectively.
